Test results reported in PubChem BioAssay AID939 (National Center for Advancing Translational Sciences (NCATS), 2007).
Inconclusive results are not listed.

Assay: Confirmation Concentration-Response Assay for Agonists of the Thyroid Stimulating Hormone Receptor; note: reference of the scale not given here
Conditions: HEK293 TSHR-CNG cells, membrane potential dye, cAMP; measured here: parental HEK293 counter-screen max
Procedure, shortened: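 A cyclic nucleotide gated channel serves as cAMP sensor in HEK 293 cells stably carrying TSHR, with depolarization detected by fluorescent dye at 590 nm after 30 min compound. Parental cells lacking TSHR run alongside.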

Going from O=c1c2ccccc2ncn1-c1ccc2c(c1)OCCO2 to CC(c1ccco1)N(C(=O)c1ccc(Cl)s1)c1ccccn1 (stereo not given), the max response rises from 6.03% to 8.8%.

Compared with CC(C)CC(=O)Nc1cccc(-c2cn3ccsc3n2)c1, COc1cc(NC(=O)c2cc(-n3cnnc3)ccc2Cl)cc(OC)c1 is higher in max response: -8.65% for the first, -1.27% for the second.

Compared with COc1ccc(CNc2nc(SC)n[nH]2)cc1OC, COc1ccc(-c2ccc(-c3noc(C)n3)c(OC)n2)cc1 is higher in max response: 3.91% for the first, 8.55% for the second.

First: Cc1ccc2nc(SCC(=O)O)nc(C)c2c1
Second: Cc1ccc(S(=O)(=O)NC(=O)Nn2c(C)nnc2C)cc1
The max response of the first is higher: 13% for the first, 1.93% for the second.

Compared with NC(=O)c1nsc(C(=O)N(CC(=O)NCc2ccc3c(c2)OCO3)C2CCCC2)c1N, Cc1occc1-c1nnc(SCC(=O)NCc2ccc3c(c2)OCO3)n1CC(C)C is higher in max response: 7.46% for the first, 9.78% for the second.

Going from CCc1ccccc1NC1=NCC(=O)N1Cc1ccc(OC)cc1 to CCOc1ccc(N(C(C)C(=O)Nc2ccc(OC)cc2)S(C)(=O)=O)cc1 (stereo not given), the max response rises from -6.12% to -4.4%.

Compared with CN1C(=O)N(C)C2(c3ccccc3)Nn3c(s/c(=C/c4ccco4)c3=O)=NC12c1ccccc1 (stereo not given), Cc1ccccc1NC(=O)CSc1nnc(-c2ccoc2C)n1CCc1ccccc1 is higher in max response: -0.854% for the first, 20.3% for the second.

Going from CCOC(=O)c1ccc(NC(=O)c2ccc(CN3CCOCC3)cc2)cc1 to COc1cc2c(N3CCOCC3)cc(O)c(CC(=O)Nc3ccccc3)c2cc1OC, the max response falls from 11% to -10.7%.

Compared with O=C(COC(=O)C12CC3CC(CC(C3)C1)C2)NCc1ccco1, COc1ccc(C(=O)N(Cc2ccco2)Cc2cccs2)c(O)c1 is lower in max response: -5.29% for the first, -7.34% for the second.

First: O=C(CN(Cc1ccc(F)cc1)S(=O)(=O)c1ccccc1)N1CCCCC1
Second: CC(=O)Nc1ccc(S(=O)(=O)N(C)c2ccccc2)cc1
The max response of the first is lower: -6.59% for the first, 4.53% for the second.

Compared with CCOc1ccc(N(CC(=O)NC(C)(C)C)S(=O)(=O)c2c(C)noc2C)cc1, CCOc1ccc(N(CC(=O)Nc2ccc(C)cc2)S(=O)(=O)c2c(C)noc2C)cc1 is lower in max response: 6.91% for the first, 5.32% for the second.

Compared with COC(=O)C1=C(C)OC(N)=C(C#N)C1C1CCCCC1 (stereo not given), Cc1ccccc1NC(=O)N1C2CCCC1CC(NC(=O)C1CC1)C2 (stereo not given) is higher in max response: 16.5% for the first, 20.1% for the second.

Compared with CN(Cc1ccco1)C(=O)Cn1c(=O)oc2cc(S(=O)(=O)NCc3ccccc3)ccc21, Oc1ccccc1-c1cc(C(F)(F)C(F)F)nc(-c2ccccc2)n1 is higher in max response: -3.7% for the first, 3.44% for the second.

Compared with Cc1ccccc1-n1nc(C)c2cc(C(=O)N3CCN(S(=O)(=O)c4ccc(F)cc4)CC3)sc21, Cc1cc(Cl)c(S(=O)(=O)Nc2ccc3c(c2)OCO3)cc1OCC(N)=O is lower in max response: -1.22% for the first, -8.28% for the second.

Compared with O=C1C=C(NCc2ccccc2)C2(CCCCC2)O1, Cc1nc2ccc(Br)cn2c(=O)c1Cl is lower in max response: 16.9% for the first, -3.12% for the second.
